PubChem BioAssay AID624305 (National Center for Advancing Translational Sciences (NCATS), 2012)
Records with an inconclusive call do not appear. Active and inactive are the calls of the source. The call rests on the fitted dose curve; in most records, active means well fitted activation curve with a large enough effect; inconclusive means small, poorly fitted or top-dose-only effect; inactive means no such curve, though single readings can be large or run the other way.

experiment: qHTS assay for re-activators of p53 using a Luc reporter: Hit Validation; settings: p53-responsive luciferase reporter cells, luminescence; series mostly up to 46.1 µM; activation: at the top concentration; further: nearly all actives have a fitted effect of over 75% in size; on activation: 0% is about no effect
From the text: The p53 tumor suppressor plays a key role in suppression of tumorigenesis and in human carcinogenesis. It is frequently found inactivated in human cancers, mainly by point mutation. These point mutations are found in a wide variety of human cancers and a majority of them affect the DNA binding domain of the protein. The point mutations either alter native p53 conformation or abolish DNA contact. Additionally, cancer cells with p53 mutations are more resistant to chemo-radiation therapies.
In order to find activators to reactivate this important protein, a cell-based screen for p53-dependent luciferase-reporter expression was developed. A p53-null H1299 lung cancer cell line was stably co-transfected with a temperature sensitive p53 mutant, p53-A138V, and a p53-responsive BP100-luciferase reporter. This cell model has previously been characterized in a gene chip profiling experiment for p53 activation. By lowering the culture temperature from 37 deg C (mutant p53 conformation) to 32 deg C (w.t. p53 conformation), a 30-60 fold increase in activation of luciferase activity is observed. At assay temperate, 37 deg C, basal reporter expression is very low and after the addition of detection reagent, a luminescent read-out is carried out. This is the hit validation assay, confirming the hits identified from the primary screen.
NIH Chemical Genomics Center [NCGC]
NIH Molecular Libraries Probe Production Centers Network [MLPCN]
Assay Provider (PI): Yi Sung, University of Michigan at Ann Arbor
5ul of 1000 cells per well are dispensed in all wells except column 4, into white solid-bottom TC-treated Kalypsys plates. The cells are kept in Opti-MEM and supplemented with 10% FBS and dispensed using a Multidrop (Thermo). Then using the Kalypsys pin-tool, 23nl of compounds are pinned. The compounds are starting concentration at 10mM, with 1:5 dilution, 4 points, and the control compound nocodazole is pinned in column 1 at 25mM, 1:3 dilution, in duplicate, 25mM nocodazole is pinned in column 2. Please note, all concentrations are working concentrations. 5ul of 1pM purified luciferase enzyme is dispensed using the Kalypsys dispenser in column 4. Plates are incubated for 24 hrs at 37 deg C, 5% CO2, and 95% humidity. Then 4ul of the detection reagent Amplite (ABD Bioquest) is added using the Kalypsys dispenser. Plates are incubated for 10 min at ambient room temperature and are then read on the ViewLux (Perkin Elmer) using a clear filter for a luminescent read-out.
Potency means the concentration at half of the fitted maximal effect.

| Compound | Potency | activation |
| --- | --- | --- |
| N=C1c2ccccc2CN1CC(=O)c1ccccc1 | 20.6 µM (active) | – |
| O=C(N/N=C/c1c(O)n(Cc2ccccc2)c(=O)[nH]c1=O)c1ccccc1 | – | -38.5% [at 9.22 µM] (inactive) |
| COC(=O)C1=C(c2ccc(F)cc2OCc2ccccc2)C[C@@H]2CC[C@H]1N2C(=O)NCCOc1ccc(OC)cc1 | – | -22.9% (inactive) |
| O=C(c1cc2c(s1)CCCC2)N1CCC2(CC1)OCCO2 | – | 33.3% (inactive) |
| Cc1cc(N2C(=O)C3CCCN3C2c2sccc2C)no1 (stereo unspecified) | – | -20.3% [at 46.1 µM, H1299 line expressing heat-sensitive Ala138Val p53] (inactive) |
| Nc1ccccc1N=Cc1c(O)n(CCC2=CCCCC2)c(=O)[nH]c1=O | – | 12.5% (inactive) |
| COc1ccc(CN2CCNCC2)cc1 | – | 19.8% (inactive) |
| COC(=O)C1=C(c2cccc(C#N)c2)C[C@@H]2CC[C@H]1N2C(=O)NC1CC1 | – | 16.7% [at 46.1 µM, H1299 line expressing heat-sensitive Ala138Val p53] (inactive) |
| O=C(N/N=C/c1c(O)n(C2CC2)c(=S)[nH]c1=O)c1ccccc1 | – | -9.38% (inactive) |
| COc1ccc(NC(=O)C2C3CCC(O3)C2C(=O)O)c(OC)c1 (stereo unspecified) | – | 2.6% (inactive) |
| Nc1c(C(=O)NCc2ccco2)c2nc3ccccc3nc2n1Cc1ccc(F)cc1 | – | -6.25% [at 46.1 µM, H1299 line expressing heat-sensitive Ala138Val p53] (inactive) |
